Compounds without any hit were thinned out: in the full panel of roughly 83,000, 20% have a hit.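 How to read the values: 0–100, growth inhibition (40 = 60% inhibited); 0, no net growth; -100 to 0, cell death (-40 = 40% of starting cells died; -100 = all dead).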 Unmarked numbers belong to inactive results. Activity calls are given as the source filed them. How the source made its calls: active means growth percent below 10; inactive means the rest.

This note sets out measurements from PubChem BioAssay (NCI).

The test system of the first assay is BT-549 breast. Description: NCI-60 one-dose screen, 48 h (100 = growth as untreated, 0 = no growth, -100 = all killed). Particulars: 10 µM unless noted.
With `O=c1c(-c2nc(-c3ccccc3)c(-c3ccccc3)[nH]2)coc2ccc(F)cc12`, the growth is 70.8%.
Take `CN1CCc2c(sc3ncnc(N/N=C/c4cccc(Cl)c4Cl)c23)C1`: the growth was 63.3%.
For the compound `COc1ccc(N=Nc2c(N)nn3c(N)c(C#N)c(-c4ccccc4)nc23)cc1`, the growth is -16.7% (active).
The same measure, in the same setting: under `COc1ccc(/C=C/C(=O)c2ccc(OC)c(S(N)(=O)=O)c2)c(C(F)(F)F)c1` stands -78.9% (active).
On the same count and under the same terms, as for `COc1ccc(C2=Nc3c(N)nc(N)nc3NC(c3ccc(Oc4nc(Nc5ccc(F)cc5)nc(N(C)C)n4)c(OC)c3)C2)cc1` (stereo not drawn), the figure is 66.2%.
On the same count and under the same terms, as for `COc1ccc(NC(=O)NN2C(=O)c3ccccc3N(C)C2c2ccc(OC)cc2)cc1` (stereo not drawn), the figure is 29.9%; as for `COc1nc(N)ncc1-c1ccc2ncnc(N3CCc4cc(F)c(Cl)cc43)c2c1`, 19.9%; as for `COc1ccc(NC(=O)Nc2nc3ccc([N+](=O)[O-])cc3s2)cc1`, 17.9%.
With `COc1ccc(NC(=O)N/N=C/c2c[nH]c3ccccc23)cc1`, the growth was 19.1%.
Still for that read-out and setting: under `CC1=C(C(=O)Nc2ccccc2)C(c2ccc3ccccc3c2)n2c(nc3ccccc32)N1` (stereo not drawn) stands 92.9%.
On the same count and under the same terms, under `O=C(N/N=C/c1c[nH]c2ccccc12)Nc1ccccc1Cl` stands 1.24% (active); under `O=C(N=Nc1c(O)[nH]c2ccc(Br)cc12)c1ccc2nc(-c3ccc(Cl)cc3)[nH]c2c1`, 7.28% (active).
The same measure, in the same setting: as for `COc1ccc2c(c1)C(Sc1ccc(Br)cc1)c1c(nc(N)c(C#N)c1N)O2` (stereo not drawn), the figure is 56.1%; as for `C=CC(=O)N1CCN(c2ccc3nc4c(nc3c2C(F)(F)F)C(=O)c2ncccc2C4=O)CC1`, 10.1%.
On to `COc1ccc(NC(=O)CSc2nnc(-c3ccc(-c4nc5ccc(Cl)cc5[nH]4)cc3)o2)cc1`, for which the growth is 4.02% (active).
Same read-out and setting: under `O=c1[nH]c2ccccc2cc1COc1ccc(Nc2nccc(-c3ccc(Cl)cc3)n2)cc1` stands 99.3%.
On the same count and under the same terms, under `Cc1ccc(C(=O)Nc2ccc(-n3ccnc3)c(C(F)(F)F)c2)cc1C#Cc1cnc2cccnn12` stands -67.8% (active); under `Cc1cccc(/C=C/c2ccc(NC(=S)NCCCCN(C)C)cc2)c1`, -72.6% (active).
On the same count and under the same terms, under `N#Cc1cc(-c2ccc3ncnc(N4CCc5cc(F)c(Cl)cc54)c3c2)cnc1N` stands 9.67% (active); under `COc1ccc(-c2nnc3c(/C=C/c4ccc(Br)cc4)nc4ccccc4n23)cc1`, 9.42% (active); under `O=C(CSc1nnc(-c2ccc(-c3nc4ccccc4[nH]3)cc2)o1)Nc1ccccc1`, 98.7%.
Regarding `NC(=O)c1ccc(-c2ccc3ncnc(N4CCc5cc(F)c(Cl)cc54)c3c2)cn1`, the growth is 61.1%.
The same measure, in the same setting: under `O=C(Nc1ccc(-c2ccc3c(c2)NC(=O)/C3=C\c2ccc[nH]2)cc1)Nc1ccc(Cl)c(C(F)(F)F)c1` stands 5.89% (active); under `Nc1nn2c(-c3cc4cc(Br)ccc4oc3=O)ccnc2c1N=Nc1ccc(Br)cc1`, 40.7%.
On the same count and under the same terms, under `FC(F)(F)c1cc2c(Cl)ncnc2n1CCN1CCCCC1` stands -3.05% (active).

The subject of the next assay is MDA-MB-435 melanoma. The description is as above. Particulars: 10 µM unless noted.
As to `COc1c(B(O)O)cc(F)cc1-c1nc2c(F)cc3[nH]ncc3c2c2c1CCCC2`, the growth is 31%.
Still for that read-out and setting: under `CC1=C(C(=O)Nc2ccccc2)C(c2cccc(Cl)c2Cl)n2c(nc3ccccc32)N1` (stereo not drawn) stands 26.5%; under `COc1ccccc1NC(=O)c1ccc(NC(=O)CCl)s1`, 0.365% (active).
As to `O=C(CSc1nc2sc3c(c2c(=O)n1-c1ccc(Cl)cc1)CCCC3)NNC(=O)c1ccc(Br)cc1`, the growth is 97.3%.
Regarding `O=C1CCC(N2C(=O)c3cccc(NCCOCCOCCOCCC(=O)NCCCC(=O)NC(c4ccc5c(c4)OCO5)c4cc(Cl)c5cccnc5c4O)c3C2=O)C(=O)C1` (stereo not drawn), the growth was 47.4%.
The same measure, in the same setting: under `NCCCCn1c(SCCc2c[nH]c3ccccc23)nnc1-c1ccc2ccccc2n1` stands -75% (active); under `CCCSc1nnc(-c2sc3nc4ccccc4n3c2C)o1`, 105%.
Same read-out and setting: under `Cc1ccc2c(c1)/C(=C/C(=O)c1cc3ccccc3oc1=O)C(=O)N2` stands 75.5%.
On the same count and under the same terms, as for `Cn1cc(-c2cc(N)n3nc(-c4c[nH]c5ccccc45)cc3n2)c2cc(F)ccc21`, the figure is 14.6%; as for `COc1ccccc1/C=C/c1cccc(NC(=S)NCCCCN(C)C)c1`, -91.6% (active); as for `O=C1NC(=S)/C(=C/c2cn(-c3ccccc3)nc2-c2ccccc2)S1`, 24.6%.
Take `Cc1cc(C)c2[nH]c(=O)c(C(c3nnnn3Cc3ccc4c(c3)OCO4)N3CCN(C)CC3)cc2c1` (stereo not drawn): the growth is 106%.
Still for that read-out and setting: under `C[C@@H]1[C@H]2C[C@@H](C[C@H]1NCc1nc3ccccc3n1C1CCCCCC1)C2(C)C` stands 73.6%; under `O=c1c(-c2nc(-c3ccccc3)c(-c3ccccc3)[nH]2)coc2ccc(F)cc12`, 65.4%; under `CN1CCc2c(sc3ncnc(N/N=C/c4cccc(Cl)c4Cl)c23)C1`, 39.3%.
On the same count and under the same terms, under `COc1ccc(N=Nc2c(N)nn3c(N)c(C#N)c(-c4ccccc4)nc23)cc1` stands 62.5%.
The same measure, in the same setting: as for `COc1ccc(/C=C/C(=O)c2ccc(OC)c(S(N)(=O)=O)c2)c(C(F)(F)F)c1`, the figure is 63.6%; as for `COc1ccc(C2=Nc3c(N)nc(N)nc3NC(c3ccc(Oc4nc(Nc5ccc(F)cc5)nc(N(C)C)n4)c(OC)c3)C2)cc1` (stereo not drawn), 81.9%; as for `COc1ccc(NC(=O)NN2C(=O)c3ccccc3N(C)C2c2ccc(OC)cc2)cc1` (stereo not drawn), 103%.
Take `COc1nc(N)ncc1-c1ccc2ncnc(N3CCc4cc(F)c(Cl)cc43)c2c1`: the growth was 68.2%.
With `COc1ccc(NC(=O)Nc2nc3ccc([N+](=O)[O-])cc3s2)cc1`, the growth was 23%.
The same measure, in the same setting: under `COc1ccc(NC(=O)N/N=C/c2c[nH]c3ccccc23)cc1` stands -26.1% (active); under `CC1=C(C(=O)Nc2ccccc2)C(c2ccc3ccccc3c2)n2c(nc3ccccc32)N1` (stereo not drawn), 53.9%.
Same read-out and setting: under `O=C(N/N=C/c1c[nH]c2ccccc12)Nc1ccccc1Cl` stands 2.02% (active).
On the same count and under the same terms, as for `O=C(N=Nc1c(O)[nH]c2ccc(Br)cc12)c1ccc2nc(-c3ccc(Cl)cc3)[nH]c2c1`, the figure is -62.4% (active).
As to `COc1ccc2c(c1)C(Sc1ccc(Br)cc1)c1c(nc(N)c(C#N)c1N)O2` (stereo not drawn), the growth is 88%.
On the same count and under the same terms, under `C=CC(=O)N1CCN(c2ccc3nc4c(nc3c2C(F)(F)F)C(=O)c2ncccc2C4=O)CC1` stands -71.1% (active); under `COc1ccc(NC(=O)CSc2nnc(-c3ccc(-c4nc5ccc(Cl)cc5[nH]4)cc3)o2)cc1`, 17.8%; under `O=c1[nH]c2ccccc2cc1COc1ccc(Nc2nccc(-c3ccc(Cl)cc3)n2)cc1`, 102%.
The same measure, in the same setting: under `Cc1ccc(C(=O)Nc2ccc(-n3ccnc3)c(C(F)(F)F)c2)cc1C#Cc1cnc2cccnn12` stands 11.3%; under `Cc1cccc(/C=C/c2ccc(NC(=S)NCCCCN(C)C)cc2)c1`, -90% (active); under `N#Cc1cc(-c2ccc3ncnc(N4CCc5cc(F)c(Cl)cc54)c3c2)cnc1N`, 39.2%.
Same read-out and setting: under `COc1ccc(-c2nnc3c(/C=C/c4ccc(Br)cc4)nc4ccccc4n23)cc1` stands 28.9%; under `O=C(CSc1nnc(-c2ccc(-c3nc4ccccc4[nH]3)cc2)o1)Nc1ccccc1`, 85.6%; under `NC(=O)c1ccc(-c2ccc3ncnc(N4CCc5cc(F)c(Cl)cc54)c3c2)cn1`, 95.9%.
In the case of `O=C(Nc1ccc(-c2ccc3c(c2)NC(=O)/C3=C\c2ccc[nH]2)cc1)Nc1ccc(Cl)c(C(F)(F)F)c1`, the growth is 3.54% (active).
The same measure, in the same setting: under `Nc1nn2c(-c3cc4cc(Br)ccc4oc3=O)ccnc2c1N=Nc1ccc(Br)cc1` stands 69.5%; under `FC(F)(F)c1cc2c(Cl)ncnc2n1CCN1CCCCC1`, 56%.
